The list is not random: actives were taken first. Their share in the collection is about 21%.
Pf growth 48h: Primary qHTS for delayed death inhibitors of the malarial parasite plastid, 48 hour incubation. P. falciparum luciferase growth in erythrocytes, 48 h. Potency, µM (series often up to 28.7 µM), inactives show at the highest dose activity change, negative = inhibition, actives largely listed as inhibitors. hit rate 5.9% among 310,000; note: potency is the fitted concentration of half-maximal effect; % is set by controls: 0 for no effect and ±100 for the full control effect
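Read-out is firefly luciferase luminescence from an integrated reporter in P. falciparum, so falling signal marks reduced parasite growth. Infected erythrocytes were at 2% hematocrit and 0.1% parasitemia (final) in Albumax-supplemented RPMI 1640.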
SARS PLP yeast: qHTS of Yeast-based Assay for SARS-CoV PLP. S. cerevisiae expressing SARS-CoV PLpro, growth rescue. hit rate 0.19% among 330,000. Potency, µM (doses to about 32.9 µM), for the others: at the top dose activity, positive = growth rescue, usual class: activators; calls by dose curve; note: potency is the fitted concentration of half-maximal effect; 0% is about no effect; nearly all actives have a fitted effect of over 55% in size
Cycloheximide cs: Cycloheximide Counterscreen for Small Molecule Inhibitors of Shiga Toxin | cell reporter, cycloheximide protein synthesis inhibition counterscreen | max response, % | hit rate 12% among 300,000 | AID 2314, 2010; in the data active = max response mostly above about 13%, no sharp cut-off; inactive = mostly below about 14%; note: read at 38.3 µM for the half of the compounds with a filed dose; 0% is about no effect
Shiga inhibitor: A qHTS for Small Molecule Inhibitors of Shiga Toxin; Vero cells, Shiga toxin protein synthesis inhibition reporter; hit rate 9.2% among 290,000; inhibition, % at 38.7 µM; in the data active = inhibition mostly above about 28%, no sharp cut-off; inactive = mostly below about 43%; note: 0% is about no effect
NS1 function inh: qHTS Assay for Inhibitors of Influenza NS1 Protein Function; Potency, µM (top dose mostly 46.1 µM), for inactives: at the highest dose activity, positive = more growth; hit rate 0.4% among 270,000; AID 2326, 2010; calls by dose curve; note: potency is the fitted concentration of half-maximal effect; actives are rising curves; nearly all actives have a fitted effect of over 50% in size
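Compounds were scored for reversing the slow growth caused by influenza A NS1 in S. cerevisiae, measured by optical density at 600 nm. Assay medium contained 2% galactose at pH 6.0; NS1-free yeast of the same strain were the positive control.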
Pf growth 96h: Primary qHTS for delayed death inhibitors of the malarial parasite plastid, 96 hour incubation; P. falciparum luciferase reporter growth, 96 h; Potency, µM (highest dose often 28.7 µM), without a hit: top-dose activity change, negative = inhibition, hits mostly inhibitors; hit rate 6.9% among 320,000; note: potency is the fitted concentration of half-maximal effect; % is set by controls: 0 for no effect and ±100 for the full control effect
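Infected RBCs, 2% Hct / 0.05% parasitemia final; luciferase-reporter P. falciparum; cpd 96 h, 37 C, 5% CO2; luciferase detection reagent; luminescence.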
Numbers without * were called inactive; ? = inconclusive; . = no result given; + = active, no number; [ ] = remark or other dose. Unless noted, calls come from the whole dose curve; as a rule, active = well fitted inhibition curve with a large enough effect; inconclusive = small, poorly fitted or top-dose-only effect, or another doubt; inactive = no such curve, though single readings can be large or run the other way.

SMILES	Pf growth 48h	SARS PLP yeast	Cycloheximide cs	Shiga inhibitor	NS1 function inh	Pf growth 96h
O=C(Nc1ccc(N2CCOCC2)cc1)c1ccc([N+](=O)[O-])o1	19.2%	17.9%	37.3*	58.8*	-41.2%	21.3%
CSc1ncccc1C(=O)OCC(=O)C(C)(C)C	-2.1%	-0.7%	11.2	13.4	.	20.8%
O=C1N=C(N2CCOCC2)SC1=C1CCCCC1	1.6%	0.0%	74.8*	81.2*	3.6%	?
CNC(=O)NC(=O)C(C)OC(=O)c1c2c(nc3ccccc13)/C(=C/c1cccs1)CC2 (centres undefined)	35.1%	5.5%	32.4*	23.0*	?	32.7%
Cc1nnc(SCc2ccc3c(c2)OCO3)s1	.	-5.3%	80.7*	142.5*	-10.4%	194.1%
COc1ccc(C(=O)COC(=O)c2cncc(Br)c2)cc1	5.7%	2.4%	.	.	.	12.1%
Cc1onc(-c2ccccc2Cl)c1C(=O)N1CCOC12CCCCC2	-20.3%	-0.7%	-0.6	-18.6	-1.1%	-4.3%
O=C1C(=O)c2ccccc2C(O)=C1c1cccc([N+](=O)[O-])c1	?	0.6%	23.4*	50.3	-37.5%	7.38µM*
CN(C)S(=O)(=O)c1ccc(C(=O)Nc2ccccc2F)cc1	10.7%	-2.9%	7.9	24.3	-0.3%	.
O=C1CCCC2=C1C(c1ccccc1O)C1=C(CCCC1=O)O2	.	?	6.5	-7.3	-1.1%	8.28µM*
CNc1ncc(C(=O)c2ccc(Cl)c(Cl)c2)s1	82.4%	-16.0%	37.7*	94.1*	-41.9%	106.8%
COc1ccc(N=Cc2nc(-c3ccccc3)oc2OC(C)=O)cc1	34.1%	-0.5%	-0.7	13.8	-2.9%	51.2%
CC(Sc1nc(-c2ccccc2)cc(C(F)(F)F)n1)C(=O)NCc1ccco1 (centres undefined)	?	-2.2%	-2.3	-2.6	5.1%	.
CCOC(=O)[C@H]1[C@H]2COc3ccccc3[C@@H]2N2C(=O)c3ccc(Cl)cc3NC(=O)[C@@]12C	?	-1.0%	.	.	.	?
COc1cc(NC(=O)CSc2nc3cc(C)ccc3cc2C)c(C(=O)O)cc1OC	14.0%	25.3%	-4.6	-3.5	14.8%	9.28µM*
COc1ccc(-n2nc3c(c2NC(=O)c2ccccc2S(=O)(=O)C(F)F)CS(=O)(=O)C3)cc1	-12.0%	-2.4%	-2.2	17.1	4.3%	?
Cn1c(NC(=O)c2cccc(Cn3cc(Cl)cn3)c2)nc2ccccc21	-0.8%	2.6%	69.2*	194.9*	-12.0%	.
Cc1ccccc1Cn1c(O)c(N=NC(=S)Nc2ccccc2F)c2ccccc21	1.47µM*	-3.9%	1.1	-13.7	.	6.3%
COc1cccc(NC(=O)C(C)SCc2ccccc2)c1 (centres undefined)	13.3%	-1.0%	22.5*	44.3*	-8.1%	-6.5%
COc1ccc(C(=O)C2CCCN(C(=O)c3ccc4cc[nH]c4c3)C2)c(C)c1 (centres undefined)	-2.7%	-0.6%	4.4	-17.7	2.3%	?
O=C(Oc1ccc2ccc(O)cc2c1)c1ccccc1Cl	139.5%	-12.6%	32.4*	44.1*	-43.8%	88.4%
CSc1nc(C(=O)N2CCCC(C(=O)c3ccc(Cl)cc3)C2)cs1 (centres undefined)	17.8%	-1.6%	7.3	15.8	-3.5%	?
O=C(N(c1ccccc1)c1ccccc1)N(c1ccccc1)c1ccccc1	?	-2.0%	-1.8	-5.6	-4.2%	?
O=C(CNC(=O)c1cccc(OC(F)F)c1)OCC(=O)c1ccccc1	1.6%	-0.8%	10.1	-6.9	.	21.7%
CC1=c2c(oc3cc(O)c(Nc4c(C)cc(O)cc4O)c(C)c23)=CC(=O)C1=Nc1c(C)cc(O)cc1O	.	.	.	.	-2.6%	.
SMILES	Pf growth 48h	SARS PLP yeast	Cycloheximide cs	Shiga inhibitor	NS1 function inh	Pf growth 96h
COc1ccccc1CNC(=O)c1nccnc1CO	47.9%	0.4%	-1.0	-3.5	-2.4%	16.2%
O=C(N1CCOCC1)C(F)(F)C(F)(F)C(F)(F)C(F)(F)C(=O)N1CCOCC1	15.7%	5.1%	-2.8	-14.1	8.2%	11.7µM*
Cc1ccc(NC(=S)N(CCN2CCOCC2)Cc2ccccc2F)cc1Cl	11.7µM*	1.2%	3.0	10.7	.	?
COC(=O)c1cc(NC(=O)c2cc(-c3ccccc3Cl)oc2C(F)(F)F)ccc1N1CCOCC1	?	0.6%	-3.5	27.2	15.2%	?
O=C(NC1=NCCS1)c1ccc(C(F)(F)F)cc1	80.4%	-2.2%	33.7*	95.7*	-2.3%	163.8%
COCCOC(=O)c1[nH]c2c(c1C)C(=O)CC(c1cccs1)C2 (centres undefined)	?	-1.6%	19.9*	-4.5	.	136.1%
NS(=O)(=O)c1ccc(CNS(=O)(=O)c2ccc3ccccc3c2)cc1	12.5%	-7.7%	2.4	-31.7	15.0%	?
CC(C)C(=O)NCc1cc(-c2ccccc2)no1	-41.1%[5.75 µM]	-1.3%	-4.4	-11.9	3.4%	5.22µM*
Oc1c(Cl)cc(Cl)cc1CNc1nccs1	5.5%	0.7%	-1.6	-10.7	-47.8%	?
Cc1ccc(OCC(=O)Nc2ccc(Cl)cc2)c(-n2nc3ccccc3n2)c1	20.6%	2.5%	2.4	-1.5	9.3%	44.3%
N=C(N)N1Cc2ccccc2C(O)C1 (centres undefined)	.	.	0.2	-9.0	.	.
COc1ccccc1NC(=S)N/N=C/c1cccc(C)c1	0.0%	5.2%	23.3*	17.4	-6.4%	-60.4%
C/C(N)=C(/C#N)C(=O)CSc1nnc(SCc2ccc(Cl)cc2)s1	-24.4%	-4.9%	11.6	48.0	-23.9%	44.9%
CCn1cc(S(=O)(=O)CC(=O)Nc2cccc(C)c2)c2ccccc21	-5.3%	0.8%	-2.4	-5.4	0.4%	?
CCCN1C(=O)c2ccc(C(=O)Nc3ccc4c(c3)OCO4)cc2C1=O	25.0%	-4.4%	10.2	-15.7	1.6%	?
Cc1cccc(C2=N[C@@H](CC(C)C)CO2)c1	.	.	33.5*	+	.	.
NNc1nc2cccnc2n(CCNc2ncc(C(F)(F)F)cc2Cl)c1=O	?	1.0%	5.5	-1.8	.	11.7µM*
Cc1cc(S(=O)(=O)N2CCCCCC2)c(Cl)cc1Cl	7.0%	-12.6%	-3.9	-17.1	-66.8%	.
COc1ccc(CC(=S)N2CCOCC2)cc1	-5.0%	3.7%	-0.4	2.2	-3.1%	-17.8%
CC(Oc1ccc(NC(=O)c2ccco2)cc1)C(=O)N1c2ccccc2CC1C (centres undefined)	?	2.2%	-0.8	-7.4	-65.4%	5.22µM*

Assay outcomes: PubChem BioAssay, National Center for Advancing Translational Sciences (NCATS)
